“And” between values parts separate entries of the source, which are not always exact repeats. Equal entries are not always repeated. Where a structure was tested more than once in an assay, its records may differ in their call. The source made the active and inactive calls.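 Rule for the calls, unless noted: active = compound raises insulin release from rat beta cells at 5 mM glucose, no numeric limit stated; inactive = the rest.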

The nature of experiment [1]: Wnt pathway potentiators raising nuclear beta-catenin – imaging, WNT3A-conditioned medium, mouse C2C12, NPC library, primary screen (AID 1117326; in the data active = nuclear beta-catenin stimulation mostly above about 4.2%, no sharp cut-off; inactive = mostly below about 10%; note: reference of the scale not given here). Particulars: stronger effect = higher value.
A short description of experiment [2]: stimulators of insulin release from INS-1E, primary screen, cell-based, 5 mM glucose, NPC library (AID 1117329). Note: reference of the scale not given here. Particulars: rat INS-1E insulin secretion, at 10 µM, stronger effect = higher value.
Experiment [3] can be described thus: growth inhibition of GSK3B-pretreated HCT116 cells – cell-based, CellTiter-Glo, 0.2 to 20 µM (AID 1117336;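 active = compounds lowering colon cancer cell viability after pretreatment blocking the GSK3B kinase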). Particulars: HCT116 viability after GSK3B inhibitor, at 20 µM, stronger effect = higher value.
Experiment [4] is described as follows: inhibition of endothelial tube formation, primary screen, imaging, VEGF stimulated, CD31 staining, tube area, NPC library (AID 1117340;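 active = compound that reduces growth-factor-driven endothelial tube area in a mixed cell culture, no cutoff stated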). Particulars: VEGF-stimulated ADSC/ECFC co-culture, at 10 µM, stronger effect = higher value.
A short description of experiment [5]: GLP1 release stimulators, primary, NCI-H716, NPC library (AID 1117341;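 active = compound raises GLP1 secretion from the human gut endocrine cells, with no numeric limit stated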; note: reference of the scale not given here). Particulars: NCI-H716 cells, at 10 µM, stronger effect = higher value.
Experiment [6] in a line: HCT116 colon cancer cell growth inhibition, primary screen, CellTiter-Glo luminescence, NPC library (AID 1117342;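 active = compounds that lower survival of HCT116 colon cancer cells in the luminescence readout, no numeric limit stated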). Particulars: at 20 µM (top of the series).
Experiment [7] is described as follows: reduced SW480 viability measured with CellTiter-Glo, NPC library, primary (AID 1117343;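 active = compounds that lower viability of the colon cancer cells in the luminescence readout, with no numeric limit stated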). Particulars: CellTiter-Glo luminescence; at 20 µM (top of the series).
Experiment [8] is described as follows: NPC library primary testing for decreased DLD-1 cell viability via CellTiter-Glo (AID 1117346;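 active = compounds that lower survival of DLD-1 colon cancer cells in the luminescence readout, no cutoff given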). Particulars: DLD-1 viability, CellTiter-Glo luminescence; at 20 µM (top of the series).

Regarding `CCN(CC)CCSC(=O)C(c1ccccc1)c1ccccc1`, the nuclear beta-catenin stimulation in experiment [1] (at 10 µM) was 7.2% (inactive); in experiment [1] (stimulation, at 2 µM), 2.8%. The insulin secretion stimulation in experiment [2] was 15.8% (inactive). Besides, the viability decrease in experiment [3] is 6.7% (inactive). Besides, the tube area decrease in experiment [4] was 3.2% (inactive). Further, the GLP1 secretion stimulation in experiment [5] was 9.6% (inactive). Besides, the inhibition of viability in experiment [6] was 1% (inactive). In addition, the values for the viability decrease (inhibition) in experiment [7] and in experiment [8] were 5.1% (inactive) and 1.5% (inactive), respectively.
Take `CN(C)CCN(Cc1ccsc1)c1ccccn1`: the nuclear beta-catenin stimulation in experiment [1] (at 10 µM) was -1.6% (inactive); in experiment [1] (stimulation, at 2 µM), 1.7%. Besides, the insulin secretion stimulation in experiment [2] was 1.3% (inactive). Also, the viability decrease in experiment [3] was 4.6% (inactive). In experiment [4], the tube area decrease was -14.7% (inactive). Also, the GLP1 secretion stimulation in experiment [5] was -2.8% (inactive). For the same molecule, in experiment [6], the inhibition of viability was 5.1% (inactive). Moreover, the viability decrease (inhibition) in experiment [7] was -0.5% (inactive); in experiment [8], -3.9% (inactive).
Consider `COc1ccc(CC2c3cc(OC)c(OC)cc3CCN2CCC(=O)OCCCCCOC(=O)CCN2CCc3cc(OC)c(OC)cc3C2Cc2ccc(OC)c(OC)c2)cc1OC` (stereo unspecified), for which the nuclear beta-catenin stimulation was -1.1% (inactive) in experiment [1] (at 10 µM) and 0.5% in experiment [1] (stimulation, at 2 µM). For the same molecule, the insulin secretion stimulation in experiment [2] is 2.2% (inactive). Moreover, the viability decrease in experiment [3] is -6.9% (inactive). Moreover, in experiment [4], the tube area decrease is -3.5% (inactive). For the same molecule, in experiment [5], the GLP1 secretion stimulation is -3.9% (inactive). Moreover, the inhibition of viability in experiment [6] was -6.4% (inactive). Further, the viability decrease (inhibition) in experiment [7] was 39.7% (inactive); in experiment [8], -10.6% (inactive).
On to `O=c1[nH]sc2cc(Cl)ccc12`, for which the nuclear beta-catenin stimulation was 15.5% (inactive) in experiment [1] (at 10 µM) and 7.8% in experiment [1] (stimulation, at 2 µM). Moreover, the insulin secretion stimulation in experiment [2] was -2.7% (inactive). For the same molecule, the viability decrease in experiment [3] was 58.1% (active). The tube area decrease in experiment [4] is 89.7% (active). In experiment [5], the GLP1 secretion stimulation was 45% (active). The inhibition of viability in experiment [6] was 20.5% (inactive). Moreover, the viability decrease (inhibition) in experiment [7] is 157% (active); in experiment [8], 63.5% (active).
Regarding `CN(C)CCOc1ccccc1Cc1ccccc1`, the nuclear beta-catenin stimulation in experiment [1] (at 10 µM) is -1.8% (inactive); in experiment [1] (stimulation, at 2 µM) it was 2.3%. The insulin secretion stimulation in experiment [2] was 22% (active). Further, the viability decrease in experiment [3] was -14% (inactive). Besides, the tube area decrease in experiment [4] is 4.9% (inactive). For the same molecule, in experiment [5], the GLP1 secretion stimulation was -5.1% (inactive). Moreover, in experiment [6], the inhibition of viability was 11.4% (inactive). Moreover, the viability decrease (inhibition) in experiment [7] was 34% (inactive); in experiment [8] it was 0.8% (inactive).
As for `CCN(CC)CCNC(=O)COc1ccc(Cl)cc1`, the nuclear beta-catenin stimulation in experiment [1] (at 10 µM) was -2.4% (inactive); in experiment [1] (stimulation, at 2 µM), -0.4%. The insulin secretion stimulation in experiment [2] was 0.9% (inactive). In experiment [3], the viability decrease is -9.5% (inactive). Also, the tube area decrease in experiment [4] was -3.5% (inactive). Besides, the GLP1 secretion stimulation in experiment [5] is -4.5% (inactive). Also, the inhibition of viability in experiment [6] was 22.7% (inactive). Also, the values for the viability decrease (inhibition) in experiment [7] and in experiment [8] were 34.2% (inactive) and 0.6% (inactive), respectively.
With `O=C(c1ccccc1)c1ccccc1`, the nuclear beta-catenin stimulation in experiment [1] (at 10 µM) is 0.7% (inactive); in experiment [1] (stimulation, at 2 µM) it was 1.3%. In experiment [2], the insulin secretion stimulation is -0.6% (inactive). Also, the viability decrease in experiment [3] is 8.9% (inactive). For the same molecule, the tube area decrease in experiment [4] was -20.2% (inactive). Also, the GLP1 secretion stimulation in experiment [5] is 2.4% (inactive). Besides, the inhibition of viability in experiment [6] was 22.5% (inactive). For the same molecule, the figures for the viability decrease (inhibition) in experiment [7] and in experiment [8] were 21% (inactive) and 9.1% (inactive), respectively.
For `COC1=C(OC)C(=O)C(CC=C(C)CCC=C(C)CCC=C(C)CCC=C(C)CCC=C(C)CCC=C(C)CCC=C(C)CCC=C(C)CCC=C(C)CCC=C(C)C)=C(C)C1=O`, the nuclear beta-catenin stimulation was 0.8% (inactive) in experiment [1] (at 10 µM) and 1.2% in experiment [1] (stimulation, at 2 µM). Besides, the insulin secretion stimulation in experiment [2] was 3.9% (inactive). For the same molecule, the viability decrease in experiment [3] is 13.5% (inactive). Also, the tube area decrease in experiment [4] is -5.2% (inactive). Also, in experiment [5], the GLP1 secretion stimulation is 1.9% (inactive). In experiment [6], the inhibition of viability was 4.6% (inactive). For the same molecule, the viability decrease (inhibition) is -7.3% (inactive) in experiment [7] and 1.9% (inactive) in experiment [8].
Turning to `CC(=O)SC[C@@H](Cc1ccccc1)C(=O)NCC(=O)OCc1ccccc1`, the nuclear beta-catenin stimulation in experiment [1] (at 10 µM) was -0.9% (inactive); in experiment [1] (stimulation, at 2 µM), 0.5%. Also, the insulin secretion stimulation in experiment [2] was -1.4% (inactive). Also, in experiment [3], the viability decrease was -9.8% (inactive). Besides, the tube area decrease in experiment [4] is 18.9% (inactive). For the same molecule, the GLP1 secretion stimulation in experiment [5] is -4.5% (inactive). For the same molecule, the inhibition of viability in experiment [6] is -2% (inactive). The values for the viability decrease (inhibition) in experiment [7] and in experiment [8] were -6.1% (active) and -5.9% (inactive), respectively.
For the molecule `NC(=O)C(=O)N/N=C/c1ccc([N+](=O)[O-])o1`, the nuclear beta-catenin stimulation was 4.5% (inactive) in experiment [1] (at 10 µM) and 1.5% in experiment [1] (stimulation, at 2 µM). Besides, the insulin secretion stimulation in experiment [2] is -3.3% (inactive). In experiment [3], the viability decrease is 17.6% (inactive). For the same molecule, the tube area decrease in experiment [4] is 28.8% (inactive). The GLP1 secretion stimulation in experiment [5] is -1.5% (inactive). In experiment [6], the inhibition of viability is 0.3% (inactive). Besides, the values for the viability decrease (inhibition) in experiment [7] and in experiment [8] were 89.2% (active) and 23.6% (inactive), respectively.
With `OC[C@@H](O)[C@H](O)[C@H](O)[C@@H](O)CO`, the nuclear beta-catenin stimulation in experiment [1] (at 10 µM) was 0.7% (inactive) and 2.5% (inactive); in experiment [1] (stimulation, at 2 µM), -0.3% and 1%. Further, the insulin secretion stimulation in experiment [2] was 0.1% (inactive) and 1.8% (inactive). In addition, in experiment [3], the viability decrease is -25.2% (inactive) and 11.4% (inactive). Further, the tube area decrease in experiment [4] was 3.7% (inactive) and 50.5% (active). The GLP1 secretion stimulation in experiment [5] is 0.3% (inactive) and -1.2% (inactive). The inhibition of viability in experiment [6] was -3.33% (inactive) and -2.5% (inactive). Also, the viability decrease (inhibition) is 4.1% (inactive) and 1.5% (inactive) in experiment [7]; -1.5% (inactive) and -4.9% (inactive) in experiment [8].
On to `Nc1ccc(/C=C/c2ccc(N)cc2S(=O)(=O)O)c(S(=O)(=O)O)c1`, for which the nuclear beta-catenin stimulation in experiment [1] (at 10 µM) was 0.5% (inactive); in experiment [1] (stimulation, at 2 µM), 0.9%. The insulin secretion stimulation in experiment [2] is 0.1% (inactive). For the same molecule, in experiment [3], the viability decrease is -4.75% (inactive). In addition, the tube area decrease in experiment [4] is -11.3% (inactive). In experiment [5], the GLP1 secretion stimulation is -0.8% (inactive). In experiment [6], the inhibition of viability was -10.1% (inactive). In addition, the viability decrease (inhibition) was 13% (active) in experiment [7] and -4.05% (inactive) in experiment [8].
`Cc1cn([C@H]2C[C@H](F)[C@@H](CO)O2)c(=O)[nH]c1=O`: the nuclear beta-catenin stimulation in experiment [1] (at 10 µM) is 9.9% (inactive); in experiment [1] (stimulation, at 2 µM), 3.4%. Moreover, the insulin secretion stimulation in experiment [2] was 0.2% (inactive). The viability decrease in experiment [3] is -4.5% (inactive). In experiment [4], the tube area decrease was 20.7% (inactive). Moreover, in experiment [5], the GLP1 secretion stimulation was -4.5% (inactive). Besides, the inhibition of viability in experiment [6] was 1.4% (inactive). The viability decrease (inhibition) in experiment [7] is -3.5% (inactive); in experiment [8], -8.7% (inactive).
`CC(C)=CCNc1ncnc2c1ncn2[C@@H]1O[C@H](CO)[C@@H](O)[C@H]1O`: the nuclear beta-catenin stimulation in experiment [1] (at 10 µM) was 4.6% (inactive); in experiment [1] (stimulation, at 2 µM), 1.9%. Moreover, in experiment [2], the insulin secretion stimulation is 1.8% (inactive). In addition, the viability decrease in experiment [3] is 109% (active). Also, the tube area decrease in experiment [4] is 106% (active). Moreover, the GLP1 secretion stimulation in experiment [5] was 0.8% (inactive). For the same molecule, in experiment [6], the inhibition of viability is 111% (active). Also, the viability decrease (inhibition) in experiment [7] was 110% (active); in experiment [8], 101% (active).
